# Values joined by “and” are separate entries in the source; they are usually repeats but may differ in a detail not shown here. Equal values may be shown once. Among all 350,000 compounds or so, about 600 (0.17%) were called active.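 Rule for the calls: active = every replicate shows inhibition of at least 40%; inconclusive = mean inhibition at least 40% but some replicate below; inactive = the rest.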 What follows is part of a selection rich in actives, with near analogues and random picks from the rest.
# Assay: compounds lowering acetylated PGC1a in cells – cell-based, U2OS, AlphaScreen, inhibitor mode, primary screen (AID 651687);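 note: 0% = neutral control wells and 100% = positive control wells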
# Conditions: U2OS PGC1a acetylation, AlphaScreen anti-acetyl-lysine; at 15.6 µM; hits give high values; with virally co-expressed GCN5 acetyltransferase
row,SMILES,inhibition
1,CO[C@H]1CN(C)C(=O)c2ccc(NC(=O)C3CC3)cc2OC[C@H](C)N(Cc2ccncc2)C[C@@H]1C,-7.97% (inactive)
2,CCC(=O)N1CC(=O)N2[C@@H](CO)[C@H](c3ccc(C#CCC(C)C)cc3)[C@@H]2C1,-4.62% (inactive)
3,Cc1ccc(S(=O)(=O)N2C[C@H](O)COC[C@@H]3O[C@@H](CC(=O)NCC4CCCCC4)CC[C@H]32)cc1,-0.708% (inactive)
4,CCCNC(=O)N[C@H]1C=C[C@@H](CC(=O)NC2CCCCC2)O[C@H]1CO,-18.5% (inactive)
5,C[C@@H]1CCCCO[C@@H](CN(C)C(=O)CCCN(C)C)[C@H](C)CN([C@@H](C)CO)C(=O)c2cc(NC(=O)Nc3ccccc3)ccc2O1,20% (inactive)
6,CC(C)NC(=O)N(C)C[C@H]1Oc2c(NS(C)(=O)=O)cccc2C(=O)N([C@@H](C)CO)C[C@H]1C,3.18% (inactive)
7,COc1ccccc1N1CCC(N2CCN(CC(C)(C)C)C(CCO)C2)CC1 (configuration not stated),10.6% (inactive)
8,CCOC(=O)c1ccc2[nH]c(C)c(CN3CCN(C)CC3)c(=O)c2c1,59.3% (active)
9,Cc1ccc(-c2c[n+](CC(=O)Nc3ccccc3)c3n2CCC3)cc1,43.3% (active)
10,O=C(Nc1ncccc1O)c1ccc(C(=O)c2ccccc2)cc1,5.14% (inactive)
11,Cc1ccc(S(=O)(=O)Nc2ccc3c(c2)C(=O)N([C@@H](C)CO)C[C@H](C)[C@@H](CN(C)Cc2ccc4c(c2)OCO4)O3)cc1,1.59% (inactive)
12,CCCNC(=O)C[C@H]1CC[C@H]2[C@@H](COC[C@H](O)CN2C(=O)CC)O1,3.49% (inactive)
13,COC(=O)C[C@H]1CC[C@@H]2[C@@H](COc3ccc(NC(=O)Nc4ccc(Cl)cc4)cc3C(=O)N2C)O1,-4.91% (inactive)
14,C[C@@H]1CN([C@H](C)CO)C(=O)Cc2cc(NC(=O)Cn3cnnn3)ccc2O[C@H]1CN(C)CC1CCCCC1,-7.22% (inactive)
15,CC(C)NC(=O)N(C)C[C@H]1OCCCC[C@H](C)Oc2ccc(NS(=O)(=O)c3cccs3)cc2C(=O)N([C@H](C)CO)C[C@@H]1C,-3.81% (inactive)
16,CO[C@@H]1CN(C)C(=O)c2ccc(NC(=O)NC(C)C)cc2OC[C@H](C)N(Cc2ccc(-c3ccccn3)cc2)C[C@H]1C,-3.93% (inactive)
17,Cc1cc(C(=O)Nc2cccc3c2O[C@@H](CN(C)S(=O)(=O)c2ccc(F)cc2)[C@@H](C)CN([C@H](C)CO)C3=O)n(C)n1,4.7% (inactive)
18,C[C@@H]1CN([C@H](C)CO)C(=O)c2cc(C#Cc3cccc(F)c3)cnc2O[C@H]1CN(C)Cc1ccccn1,-11.1% (inactive)
19,CCCN1C[C@@H](C)[C@@H](OC)CN(C)C(=O)c2cc(NC(=O)C3CCC3)ccc2OC[C@H]1C,-10.1% (inactive)
20,CCNC(=O)C[C@@H]1CC[C@@H]2[C@H](COc3ccc(NC(=O)Nc4cccc(C)c4)cc3C(=O)N2C)O1,0.938% (inactive)
21,C[C@@H]1CN([C@H](C)CO)C(=O)c2cccc(NC(=O)c3nc4ccccc4s3)c2O[C@@H]1CN(C)Cc1ccc(Oc2ccccc2)cc1,16.2% (inactive)

row,SMILES,inhibition
1,C[C@H](CO)N1C[C@H](C)[C@@H](CN(C)C(=O)Cc2ccccn2)Oc2cc(-c3cccc(C(=O)N(C)C)c3)ccc2S1(=O)=O,0.377% (inactive)
2,O=C(C[C@@H]1C=C[C@@H](NS(=O)(=O)c2ccc(F)cc2)[C@@H](CO)O1)NCCN1CCCCC1,4.96% (inactive)
3,COc1cc(NC(=O)c2cncc(-c3ccc(C#N)cc3)c2)cc(C(=O)Nc2cccc(C(F)(F)F)c2)c1,4.55% (inactive) and 7.38% (inactive)
4,CCCN1C[C@@H](C)[C@H](OC)CN(C)C(=O)c2cc(NC(=O)CC)ccc2OC[C@@H]1C,3.35% (inactive)
5,C[C@H]1CN([C@@H](C)CO)C(=O)c2cc(-c3ccc(C#N)cc3)cnc2O[C@@H]1CN(C)Cc1ccncc1,-4.55% (inactive)
6,Cc1nc2ccccc2n1CC(=O)N/N=C/c1cccs1,0.244% (inactive)
7,COc1ccc(N2CCC(N3CCN(C)C(CCO)C3)CC2)cc1 (configuration not stated),0.824% (inactive)
8,C[C@@H]1CCCCO[C@H](CN(C)C(=O)Nc2ccccc2)[C@H](C)CN([C@H](C)CO)C(=O)c2cc(N(C)C)ccc2O1,0.535% (inactive)
9,C[C@@H]1CN([C@H](C)CO)C(=O)c2cc(NC(=O)c3ccccc3)ccc2O[C@@H](C)CCCCO[C@H]1CN(C)S(=O)(=O)c1ccccc1,0.633% (inactive)
10,COc1cccc(-c2cn(CC[C@@H]3CC[C@@H](NC(C)=O)[C@@H](CO)O3)nn2)c1,22.5% (inactive)
11,COCC(=O)Nc1ccc2c(c1)[C@H]1C[C@H](CC(=O)NCc3cccnc3)O[C@H](CO)[C@H]1O2,5.71% (inactive)
12,O=C(C[C@H]1C[C@@H]2c3cc(NC(=O)c4ccc5c(c4)OCO5)ccc3O[C@@H]2[C@@H](CO)O1)NCc1cccnc1,-3.47% (inactive)
13,COc1ccccc1S(=O)(=O)N[C@@H]1C=C[C@H](CC(=O)N2CCN(C)CC2)O[C@@H]1CO,6.82% (inactive)
14,CC(C)NC(=O)Nc1ccc2c(c1)C(=O)N([C@H](C)CO)C[C@H](C)[C@@H](CN(C)Cc1ccc3c(c1)OCO3)OCCCC[C@H](C)O2,4.63% (inactive)
15,O=C(NC1=CC(=O)c2ccccc2C1=O)c1ccccc1,80.8% (active)
16,COCC(=O)N1[C@H](CO)[C@@H](c2ccccc2)C12CN(Cc1cc(F)ccc1F)C2,3.15% (inactive)
17,CNC[C@H]1Oc2cc(C#CC3CCCC3)ccc2S(=O)(=O)N([C@H](C)CO)C[C@@H]1C,-10.8% (inactive)
18,CC(=O)N(C)C[C@@H]1Oc2ncc(C#CCc3ccccc3)cc2C(=O)N([C@H](C)CO)C[C@H]1C,2.72% (inactive)
19,Cc1ccc(S(=O)(=O)N(C)C[C@H]2OCCCC[C@@H](C)Oc3ccc(NC(=O)Nc4ccc(F)cc4)cc3C(=O)N([C@@H](C)CO)C[C@H]2C)cc1,-6.65% (inactive)
20,CN1C(=O)c2cc(NC(=O)C3CCOCC3)ccc2OC[C@@H]2O[C@@H](CC(=O)NCC3CC3)CC[C@@H]21,4.15% (inactive)
21,COCC(=O)N1CC(=O)N2[C@H](C1)[C@@H](c1ccc(C#Cc3cccc(OC)c3)cc1)[C@@H]2CO,-0.955% (inactive)

# — PubChem BioAssay AID651687 (Broad Institute, 2012)
